Measurements as given in PubChem BioAssay.
The source made the active and inactive calls.

Tests used:
[1] = optical density shifts of acrAB sulA E. coli – strain DRC41, OD650, 48 h, E. coli filamentation inducer project, primary screen (AID 1152); settings: higher = more signal, called active from +8 up or from −8 down;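 further: E. coli MC1000 strain DRC41 lacking acrAB efflux pump and sulA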
[2] = probe aLefty1 binding on compound microarray – biochemical, small-molecule microarray, 635/667 nm fluorescence, primary screen (AID 1153); settings: higher = more signal;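 further: score merges spot fluorescence with signal-to-noise ratio from the scanned slide images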
[3] = plasmodial surface anion channel blockers, osmotic lysis – cell-based, P. falciparum Indochina, OD700, 1 h, primary screen (AID 1154); settings: P. falciparum Indochina infected RBC osmotic lysis, higher = more signal, called active from +8 up or from −8 down
[4] = plasmodial surface anion channel blockers, osmotic lysis – cell-based, P. falciparum Indochina, OD700, 2 h, primary screen (AID 1155);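 further: lysis reports solute entry through the parasite surface anion channel PSAC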; settings: P. falciparum Indochina infected erythrocytes, higher = more signal, called active from +8 up or from −8 down
[5] = changes in parasitized red cell lysis, either direction – P. falciparum Indochina, OD700, 3 h, PSAC antagonist project, primary screen (AID 1156); settings: P. falciparum-infected erythrocytes, osmotic lysis, higher = more signal, called active from +8 up or from −8 down
[6] = plasmodial surface anion channel blockers, osmotic lysis – cell-based, P. falciparum Indochina, OD700, 18 h, primary screen (AID 1157); settings: P. falciparum Indochina infected erythrocytes, osmotic lysis OD700, 18 h; higher = more signal, called active from +8 up or from −8 down
[7] = S6 kinase pathway phospho-S6 level changes – cell-based, A549, cytoblot, luminescence, serum-stimulated, primary screen (AID 1158); settings: 5 h, higher = more signal;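 further: serum-stimulated A549 lung adenocarcinoma cells; signal is phosphorylated S6 detected by cytoblot immunostaining with HRP secondary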
[8] = target: NADPH oxidase 2 (Homo sapiens) (UniProt P04839); experiment: compounds shifting NOX2 Amplex Red fluorescence – cell-based, HEK293-NOX2, PMA-stimulated, NOX inhibitor project, primary screen (AID 1159); settings: 45 min, higher = more signal, called active from +8 up or from −8 down; further: test concentration not given here
[9] = target: NADPH oxidase 4 (Homo sapiens) (UniProt Q9NPH5); experiment: compounds shifting NOX4 Amplex Red fluorescence – cell-based, HEK293-NOX4, tetracycline-induced, NOX inhibitor project, primary screen (AID 1160); settings: HEK293-NOX4, Amplex Red H2O2 fluorescence, 45 min; higher = more signal, called active from +8 up or from −8 down
[10] = target: NADPH oxidase 5 (Homo sapiens) (UniProt Q96PH1); experiment: compounds shifting NOX5 Amplex Red fluorescence – cell-based, HEK293-NOX5, NOX inhibitor project, primary screen (AID 1161); settings: HEK293-NOX5, ionomycin, 45 min, higher = more signal
[11] = compound effects on lung adenocarcinoma cell viability – A549, calcein-AM fluorescence, 48 h, basal, profiling panel (AID 1162); settings: higher = more signal; further: test concentration not given here
[12] = compound effects on differentiated 3T3-L1 adipocyte viability – cell-based, 3T3-L1 adipocytes, calcein-AM fluorescence, 48 h, basal, profiling panel (AID 1163); settings: 3T3-L1 adipocytes viability, higher = more signal; further: test concentration not given here
[13] = compound effects on hepatocellular carcinoma cell viability – HepG2, calcein-AM fluorescence, 48 h, basal, profiling panel (AID 1164); settings: higher = more signal; further: test concentration not given here
[14] = compound effects on multiple myeloma cell viability – MM1S, calcein-AM fluorescence, 48 h, basal, profiling panel (AID 1165); settings: higher = more signal;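 further: viability of MM1S multiple myeloma cells under basal unstimulated conditions; test concentration not given here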
[15] = calcein-AM signal in unstimulated myeloma cells – cell-based, calcein-AM fluorescence, 48 h, PK04 Diversity Set, profiling panel (AID 1166); settings: RPMI8226 myeloma viability, higher = more signal;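 further: cells grown under basal conditions without added stimulus; test concentration not given here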
[16] = JC-1 mitochondrial signal, unstimulated HepG2 cells – cell-based, JC-1 fluorescence, 24 h, 100 nL compound, profiling panel (AID 1167); settings: HepG2 mitochondrial potential, higher = more signal; further: test concentration not given here
[17] = JC-1 mitochondrial signal, unstimulated adipocytes – cell-based, JC-1 fluorescence, 3T3-L1 adipocytes, 24 h, 100 nL compound, profiling panel (AID 1168); settings: JC-1 mitochondrial fluorescence, higher = more signal, called active from +8 up or from −8 down; further: test concentration not given here
[18] = JC-1 mitochondrial signal, unstimulated myeloma cells – cell-based, JC-1 fluorescence, RPMI8226, 24 h, 100 nL compound, profiling panel (AID 1169); settings: JC-1 mitochondrial potential fluorescence, higher = more signal; further: test concentration not given here
[19] = JC-1 mitochondrial signal, unstimulated MM1S myeloma – cell-based, JC-1 fluorescence, 24 h, 100 nL compound, profiling panel (AID 1170); settings: MM1S mitochondrial potential, higher = more signal; further: test concentration not given here
[20] = resazurin metabolic signal in A549 cells – cell-based, resazurin fluorescence, 24 h, PK04 Diversity Set, profiling panel (AID 1171); settings: A549 viability, higher = more signal, called active from +8 up or from −8 down; further: test concentration not given here

Sequence of NADPH oxidase 4 (Homo sapiens) (Q9NPH5 whole entry, looked up): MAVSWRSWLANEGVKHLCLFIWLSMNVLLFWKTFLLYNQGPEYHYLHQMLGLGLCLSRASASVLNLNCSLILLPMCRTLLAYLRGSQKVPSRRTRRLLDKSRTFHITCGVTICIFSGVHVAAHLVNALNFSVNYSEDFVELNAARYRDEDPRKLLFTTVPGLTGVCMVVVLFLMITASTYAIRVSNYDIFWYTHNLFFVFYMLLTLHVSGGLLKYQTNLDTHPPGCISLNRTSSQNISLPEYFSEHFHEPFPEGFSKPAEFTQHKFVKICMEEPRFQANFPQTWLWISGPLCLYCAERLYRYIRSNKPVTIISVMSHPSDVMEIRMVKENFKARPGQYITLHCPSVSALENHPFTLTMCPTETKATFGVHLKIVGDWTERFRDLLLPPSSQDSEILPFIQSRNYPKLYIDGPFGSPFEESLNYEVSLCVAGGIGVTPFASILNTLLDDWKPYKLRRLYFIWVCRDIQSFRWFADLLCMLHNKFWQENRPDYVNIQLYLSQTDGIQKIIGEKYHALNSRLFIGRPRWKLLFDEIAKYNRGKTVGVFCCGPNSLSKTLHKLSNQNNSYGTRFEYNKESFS
Sequence of NADPH oxidase 5 (Homo sapiens) (Q96PH1 whole entry, looked up): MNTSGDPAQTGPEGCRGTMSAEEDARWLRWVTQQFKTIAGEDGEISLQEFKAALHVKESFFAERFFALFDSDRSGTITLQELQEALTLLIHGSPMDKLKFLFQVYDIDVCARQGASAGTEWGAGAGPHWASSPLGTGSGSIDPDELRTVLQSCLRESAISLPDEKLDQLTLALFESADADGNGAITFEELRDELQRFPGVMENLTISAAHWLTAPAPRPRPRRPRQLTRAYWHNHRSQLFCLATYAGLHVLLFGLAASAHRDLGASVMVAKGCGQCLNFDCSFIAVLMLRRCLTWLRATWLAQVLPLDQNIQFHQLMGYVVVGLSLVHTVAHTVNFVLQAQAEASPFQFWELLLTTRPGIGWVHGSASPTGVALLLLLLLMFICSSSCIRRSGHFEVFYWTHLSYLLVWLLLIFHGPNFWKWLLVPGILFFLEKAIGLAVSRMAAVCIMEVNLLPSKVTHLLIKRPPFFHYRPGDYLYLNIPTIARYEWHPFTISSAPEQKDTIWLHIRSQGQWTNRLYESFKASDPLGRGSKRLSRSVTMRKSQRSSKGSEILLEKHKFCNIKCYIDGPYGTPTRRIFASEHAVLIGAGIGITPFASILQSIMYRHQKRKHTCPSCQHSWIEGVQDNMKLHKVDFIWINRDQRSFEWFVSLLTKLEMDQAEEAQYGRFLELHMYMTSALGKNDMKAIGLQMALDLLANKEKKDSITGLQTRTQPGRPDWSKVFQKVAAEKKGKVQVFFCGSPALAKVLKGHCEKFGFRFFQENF
Sequence of NADPH oxidase 2 (Homo sapiens) (P04839 whole entry, looked up): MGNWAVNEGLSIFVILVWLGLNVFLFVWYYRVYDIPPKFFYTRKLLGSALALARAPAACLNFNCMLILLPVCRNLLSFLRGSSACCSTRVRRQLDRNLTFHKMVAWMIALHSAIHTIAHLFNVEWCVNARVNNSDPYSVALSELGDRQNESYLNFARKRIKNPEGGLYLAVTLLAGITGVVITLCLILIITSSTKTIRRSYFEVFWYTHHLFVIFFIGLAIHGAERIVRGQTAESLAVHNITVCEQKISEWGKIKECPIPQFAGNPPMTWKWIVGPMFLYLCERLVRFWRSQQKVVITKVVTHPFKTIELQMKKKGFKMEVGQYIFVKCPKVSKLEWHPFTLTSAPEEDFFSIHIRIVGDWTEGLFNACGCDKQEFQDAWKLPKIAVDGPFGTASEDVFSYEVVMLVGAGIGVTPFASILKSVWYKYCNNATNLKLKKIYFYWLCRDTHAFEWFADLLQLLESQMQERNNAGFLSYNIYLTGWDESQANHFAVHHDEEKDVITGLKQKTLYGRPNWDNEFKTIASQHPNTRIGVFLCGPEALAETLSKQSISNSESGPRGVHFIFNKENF

SMILES | z-score [1] | composite z-score [2] | z-score [3] | z-score [4] | z-score [5] | z-score [6] | z-score [7] | z-score [8] | z-score [9] | z-score [10] | z-score [11] | z-score [12] | z-score [13] | z-score [14] | z-score [15] | z-score [16] | z-score [17] | z-score [18] | z-score [19] | z-score [20]
CCC[C@@H]1[C@@H](Sc2ccccc2)[C@@H](C(=O)O)[C@H](c2ccc(C)cc2)N1S(=O)(=O)c1ccc(C)cc1 | 0.086 (inactive) | 0.0531 | 1.44 (inactive) | 0.495 (inactive) | -0.892 (inactive) | 1 (inactive) | -0.0334 | 1.82 (inactive) | 0.872 (inactive) | 1.27 | -0.861 | -0.571 | 0.699 | 0.116 | -2.59 | -0.772 | 1.41 (inactive) | -0.134 | -1.64 | -0.856 (inactive)
CC1CC/C=C\[C@H]2OC34C=CCN(c5ccc(Cl)cc5)C(=O)[C@H]3N(CCCO)C(=O)[C@]4(C)C2C(=O)O1 (stereo not given in full) | -0.836 (inactive) | 0.135 | 0.113 (inactive) | 0.66 (inactive) | -0.338 (inactive) | 0.356 (inactive) | -0.264 | 1.5 (inactive) | -1.22 (inactive) | 2.34 | 0.606 | 0.208 | -0.865 | 1.04 | 0.338 | -0.713 | -0.887 (inactive) | -0.294 | 1.86 | -0.6 (inactive)
C=C(CC1([C@@H](NP(=O)(c2ccccc2)c2ccccc2)[C@H]2C[C@@H]2CCN(C(=O)OCC)S(=O)(=O)c2ccc(C)cc2)CC1)c1ccccc1 | -1.42 (inactive) | 0.723 | 2.02 (inactive) | 0.939 (inactive) | 2.36 (inactive) | 1.28 (inactive) | 0.603 | 0.464 (inactive) | -1.66 (inactive) | -3.34 | -2.02 | 1.2 | -1.12 | -0.798 | -3.89 | 4.8 | -1.47 (inactive) | -0.699 | -1.09 | 0.789 (inactive)
COc1ccc([Si](C)(C)[C@H]2[C@H](CCO)O[C@@]3(C(=O)N(Cc4ccc(N5CCOC5=O)cc4)c4ccccc43)[C@@H]2C)cc1 | 0.257 (inactive) | 0.203 | 34.9 (active) | 32.8 (active) | 1.63 (inactive) | 6.38 (inactive) | 0.419 | -0.372 (inactive) | 1.75 (inactive) | 0.908 | -0.108 | 0.684 | -0.591 | -2.54 | -3.98 | 0.137 | 1.82 (inactive) | -0.992 | -1.49 | -1.54 (inactive)
COc1ccc(C#Cc2ccc3c(c2)[C@]2(C(=O)N3)[C@H](C(=O)Nc3nc4ccccc4s3)[C@H]3C(=O)O[C@H](c4ccccc4)[C@H](c4ccccc4)N3[C@@H]2c2ccc(OCCO)cc2)cc1 | -0.368 (inactive) | -0.0186 | 2.85 (inactive) | 1.41 (inactive) | -0.521 (inactive) | 0.81 (inactive) | 0.13 | 0.578 (inactive) | 0.0813 (inactive) | -1.04 | -0.255 | 0.183 | 0.044 | -2.63 | -0.988 | -3.48 | -1.95 (inactive) | -1.21 | -2.1 | 0.135 (inactive)
CC(C)C[C@@H]1NC(=O)C([C@@H](C)OCc2ccccc2)NC(=O)[C@@]23C(=O)N[C@@H](Cc4ccccc4)C2[C@H](C)[C@@]2(C)O[C@H]2C3/C=C/CC/C=C/CNC1=O (stereo not given in full) | 0.757 (inactive) | -0.164 | 1.35 (inactive) | -0.601 (inactive) | -0.0722 (inactive) | -1.61 (inactive) | 0.189 | 0.681 (inactive) | 0.98 (inactive) | -0.24 | -0.638 | 1.58 | 0.0538 | -1.31 | -2.32 | 2 | 0.17 (inactive) | -0.478 | -0.638 | -0.785 (inactive)
CCCC[C@@H]1C[C@H]1[C@@H](NC(=O)c1ccc(C(F)(F)F)cc1)c1ccc(C(=O)OC)cc1 | -0.499 (inactive) | 0.375 | 8.27 (active) | 0.851 (inactive) | 0.512 (inactive) | 0.422 (inactive) | -0.0327 | -0.628 (inactive) | 0.497 (inactive) | 1.03 | -0.844 | -0.55 | -1.33 | -1.97 | -1.73 | -0.84 | 0.282 (inactive) | -0.167 | -1.72 | 0.312 (inactive)
Cc1c(-c2ccc(-c3ccc(Cl)c(Cl)c3)o2)nc(-c2ccccc2)c2c1CO[Si]2(C(C)C)C(C)C | -1.3 (inactive) | -0.101 | 0.311 (inactive) | -0.267 (inactive) | -0.803 (inactive) | -0.944 (inactive) | -0.298 | -0.545 (inactive) | 0.0324 (inactive) | -0.237 | -0.719 | -0.527 | 0.0118 | -3.01 | -3.96 | -1.38 | -0.313 (inactive) | -0.933 | -1.66 | 0.525 (inactive)
CC(=O)n1cc(C(O)C2C=CC3C(=O)N(c4ccccc4)C(=O)C3N2Nc2ccccc2F)c2ccccc21 (stereo not given) | 0.506 (inactive) | -0.147 | 8 (active) | 1.04 (inactive) | 0.0784 (inactive) | -0.0595 (inactive) | 0.988 | -1.82 (inactive) | -3.23 (inactive) | -0.614 | 0.512 | 0.23 | -0.798 | -0.834 | -0.056 | -0.69 | -1.2 (inactive) | 0.408 | -1.41 | 0.423 (inactive)
